Bioassay records: PubChem BioAssay, National Center for Advancing Translational Sciences (NCATS)
HCV inhibitor: blocks hepatitis C virus; Potency, µM (doses to about 41.8 µM), for inactives: at the highest dose activity change, negative = inhibition, usual class: inhibitors; Huh7.5.1 HCVcc-Cre infection, luciferase reporter, 44 h; hit rate 3.4% among 340,000; active = well fitted inhibition curve with a large enough effect; inconclusive = small, poorly fitted or top-dose-only effect, or another doubt; inactive = no such curve, though single readings can be large or run the other way; note: potency is the fitted concentration of half-maximal effect
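HCVcc-Cre virus at an moi near 0.5 was added right after compound to cells cultured 4 h from seeding (1,000 cells/well). Luciferase activity was determined 44 h later, 15 min after substrate addition at RT.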
Marburg entry inh: blocks Marburg virus binding to or entry into cells | Marburg virus pseudotyped entry inhibition, cell reporter | Potency, µM (titrated, usually from 37.8 µM), for inactives: top-dose activity change, negative = inhibition, usual class: inhibitors | hit rate 1.8% among 300,000 | AID 540276; calls by dose curve; tested in HEK293 cells; note: potency is the fitted concentration of half-maximal effect
VACV mCherry inh: inhibitors of vaccinia virus infection (mCherry reporter signal); Potency, µM (doses to about 36.5 µM), without a hit: top-dose activity change, negative = inhibition, hits mostly inhibitors; Vaccinia virus mCherry reporter infection, fluorescence; hit rate 0.63% among 310,000; calls by dose curve; tested in A549 cells; note: potency is the fitted concentration of half-maximal effect; nearly all actives have a fitted effect of over 35% in size
Vaccinia Venus: inhibitors of vaccinia virus (Venus reporter). Vaccinia virus Venus reporter expression, fluorescence. Potency, µM (top dose mostly 36.5 µM), inactives show top-dose activity change, negative = inhibition, usual class: inhibitors. hit rate 0.46% among 330,000; calls by dose curve; tested in A549 cells; note: potency is the fitted concentration of half-maximal effect; nearly all actives have a fitted effect of over 30% in size
Lassa entry inh: Lassa virus entry inhibition; hit rate 1.2% among 300,000; Lassa virus pseudotype entry inhibition, cell reporter; Potency, µM (top dose mostly 37.9 µM), inactives show at the highest dose activity change, negative = inhibition, usual class: inhibitors; AID 540256; calls by dose curve; tested in HEK293 cells; note: potency is the fitted concentration of half-maximal effect; nearly all actives have a fitted effect of over 50% in size
HCMV antiviral: inhibitors of human cytomegalovirus; HFF cells, HCMV-luciferase reporter, 72 h; stronger effect = lower value; hit rate 4.5% among 410,000; activity change, negative = inhibition, % at 57.5 µM; in the data active = activity change below about -60%; inconclusive = no clear call, values can overlap the other calls; inactive = above about -39%
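After 16 h attachment at 37C, HFF cells received test compound and HCMV-luciferase (1 PFU/cell); reporter luminescence read 72 h later, data normalized against buffer-only and known inhibitor Salinomycin.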
Starred values were filed as active, the others as inactive; i = inactive; u = inconclusive; x = no result given; ! = not active in a repeat; [ ] = another dose, or the depositor's remark. Only some compounds are listed: those with a hit (about 7.8% of all), similar ones and a draw of the others. % is set by controls: 0 for no effect and ±100 for the full control effect.

SMILES | HCV inhibitor | Marburg entry inh | VACV mCherry inh | Vaccinia Venus | Lassa entry inh | HCMV antiviral
O=C(c1ccccc1)c1ccc(OCC(O)CN2CCN(Cc3ccccc3)CC2)cc1 (stereo unspecified) | u | 15µM* | x | x | u | -7
Cc1cc(-c2csc(NC(=O)c3ccc(S(=O)(=O)N(C)C)cc3)n2)c(C)n1-c1ccccc1 | u | 1.3µM* | -4% | -13% | u | -25
CC(C)(CNC(=S)NCCc1ccccc1)CNC(=S)NCCc1ccccc1 | u | u | x | x | u | -93*
COC1=C(OC)C(=O)C(CCCCCCCCCCO)=C(C)C1=O | x | x | x | x | x | -18
Cc1ccc(-c2cc3onc(-c4ccccc4)c3c(=O)n2C)cc1 | -10% | x | -26% | u | x | -71*
CCOC(=O)C/C(=N\Nc1ncnc2ccccc12)c1ccccc1 | u | u | -17% | -5% | -10%[46.1 µM] | 20
O=C(c1ccc(S(=O)(=O)Cc2ccccc2Cl)c([N+](=O)[O-])c1)N1CCOCC1 | -13% | u | u | u | u | -69*
C[C@H]1[C@@H](NC(=O)NCCCc2ccccc2)CC[C@@]23CCCN2C(=O)CCC[C@@H]13 | x | x | x | x | x | -17
O=C(NCc1ccco1)C1CCCCC1 | 21% | -6% | x | x | 6% | u
O=C(Nc1cc(S(=O)(=O)N2CCCCC2)ccc1N1CCCCC1)C1CC1 | -24% | x | x | x | x | -61*
COc1ccc(-n2nnnc2C(c2cccs2)N2CCC(n3c(=O)[nH]c4ccccc43)CC2)cc1 (stereo unspecified) | x | x | -24% | u | x | -33
COc1ccc(S[C@]2(c3nc(C)no3)CC(=O)N(C(=O)CCc3ccccc3)[C@@H]2c2ccc(OC)cc2)cc1 | x | x | x | x | x | 1
O=C(NCc1ccccc1)[C@@H]1C[C@H]1[C@@H](NP(=O)(c1ccccc1)c1ccccc1)c1ccccc1 | 29% | u | -5% | -29% | 1.8µM* | -34
O=C(O)c1ccc(-c2cccc([N+](=O)[O-])c2)o1 | 16% | x | -8% | 5% | x | -30
COc1ccc(CCN2C(=O)c3cccc4c(C(=O)N5CCCCC5)ccc(c34)C2=O)cc1OC | -23% | u | -15% | -7% | u | -65*
Cc1coc2c1c(C)cc1oc(=O)c(CC(=O)NCc3ccc(Cl)cc3)c(C)c12 | x | 5%[46.1 µM] | -5% | -8% | 17%[46.1 µM] | 3
Cc1cc(C(=O)N/N=C/c2cc(Br)ccc2OC(=O)c2ccc(Br)cc2)n[nH]1 | 2% | -5% | x | x | x | x
CCOc1ccc(S(=O)(=O)N2CCCCC2)cc1NC(=O)Cc1cc(OC)c(OC)c(OC)c1 | x | x | -6% | -25% | x | -88*
O=C(c1cc(COc2cccc3cnccc23)on1)N1CCCC(CCCO)C1 (stereo unspecified) | 1.4µM* | x | x | x | x | -86*
FC(F)(F)c1ccc(N2CCOCC2)c(Nc2nc3ccccc3n3cnnc23)c1 | u | 4.1µM* | x | x | u | 25
CCCc1cc(=O)oc2cc(OCC(=O)NCCc3c[nH]c4ccccc34)ccc12 | 4.5µM* | x | u | u | x | u
CN(C)C1(CNC(=O)COc2cccc(Cl)c2)CCCCC1 | x | u | 14% | 6% | -16%[46.1 µM] | -2
O=C(Nc1ccc2nc(SCCOc3ccccc3Cl)sc2c1)c1cccs1 | x | 2%[46.1 µM] | -8%[7.34 µM] | -5%[7.34 µM] | -6%[46.1 µM] | -88*
CCOc1ccc2nc(NC(=O)C3CCCN(S(=O)(=O)c4c(C)noc4C)C3)sc2c1 (stereo unspecified) | 11µM* | x | u | u | x | -21
CC12Cc3cnoc3C=C1CCC1C2CCC2(C)C1CCC2(C)O (stereo unspecified) | u | -18% | u | -27% | u | -34
SMILES | HCV inhibitor | Marburg entry inh | VACV mCherry inh | Vaccinia Venus | Lassa entry inh | HCMV antiviral
S=c1[nH]nc(C2CCCCC2)n1/N=C/c1ccccc1 | 1% | x | x | x | x | 8
O=S1(=O)CCO[C@H]2CCCC[C@@H]2N1Cc1ccccc1 | x | x | i | -7% | x | x
CN1/C(=C\C=C2/SC(=S)NC2=O)C(C)(C)c2ccccc21 | u | x | 125% | i | x | -93*
COc1cc(NCCCC(C)N)c2ncccc2c1 (stereo unspecified) | u | 3.5µM* | x | u | u | -107*
CC(C)C1CC(CCNCc2ccc3c(c2)OCO3)(c2ccccc2)CCO1 (stereo unspecified) | -16% | 10µM* | -22% | 3% | u | -29
CCN(CC)C(=O)c1ccc(-c2nnc(Nc3ccc(O)cc3)c3ccccc23)cc1 | -26% | x | x | x | x | -75*
COCC(=O)Nc1cc(C(=O)N2CCN(C)C(c3ccccc3)C2)c2c(c1)nc(-c1ccncc1)n2C (stereo unspecified) | x | x | i | -19% | x | x
COc1ccc(N2CCN(C(=O)CSc3ccc(C)cc3)CC2)cc1 | 8% | 20%[14.2 µM] | -6% | -7% | 14% | -5
COc1ccc(C(O)c2ncc(-c3ccccc3)[nH]2)cc1 (stereo unspecified) | x | x | 11% | 0% | x | 28
COc1ccccc1/C=C/C=N/n1c(-c2ccc(C)cc2)n[nH]c1=S | -15% | u | i | -12% | 3.7µM* | 29
CCOC(=O)C1(C)C=C(Nc2ccc(O)cc2)C(=O)N1c1ccc(O)cc1 (stereo unspecified) | 4% | u | i | -7% | -16% | -70*
CC1(C)C2CCC(C2)C1C/C=N/NC(N)=S (stereo unspecified) | -5% | u | u | -37% | 1% | -73*
CCOC(=O)c1c(C)[nH]c(CCC(=O)NCc2cc(Br)ccc2OC)c1C | x | x | -8% | -3% | -18%[46.1 µM] | 10
CCOc1ccc(NC(=O)Cc2ccc(-n3c(C)nc4cccnc43)cc2)cc1 | x | x | -11% | -7% | 2%[46.1 µM] | u
CO[C@H]1[C@H](NC(=O)c2ccsc2)c2ccccc2C12CCN(Cc1cc3ccccc3o1)CC2 | x | x | -21% | -14% | x | x
O=C(CF)NC(NC(=S)Nc1cccc([N+](=O)[O-])c1)C(Cl)(Cl)Cl (stereo unspecified) | -8% | -22% | x | x | -21% | -70*
O=C(N/N=C1\C[C@@H](O)[C@@H](O)[C@@H]2[C@@H]3C(=O)N(Cc4ccc5c(c4)OCO5)C(=O)[C@@H]3CC[C@H]12)OCc1ccccc1 | x | -2%[14.2 µM] | x | x | x | x
COc1cccc(-n2c(C)nc3c(cnn3-c3ccc(C)c(C)c3)c2=O)c1 | x | u | -14% | -17% | 1%[46.1 µM] | 12
